Screening results as filed in PubChem BioAssay.
This is a sample that favours compounds with a hit; in the whole collection about 7.4% have one here.
Luciferase inh: Photinus pyralis luciferase inhibition; purified P. pyralis luciferase, luminescence, biochemical; Potency, µM (doses to about 115 µM), most hits filed as inhibitors; actives 2.5% (n = 76,000); further: nearly all actives have a fitted effect of over 65% in size
Target sequence (P08659 whole entry, looked up): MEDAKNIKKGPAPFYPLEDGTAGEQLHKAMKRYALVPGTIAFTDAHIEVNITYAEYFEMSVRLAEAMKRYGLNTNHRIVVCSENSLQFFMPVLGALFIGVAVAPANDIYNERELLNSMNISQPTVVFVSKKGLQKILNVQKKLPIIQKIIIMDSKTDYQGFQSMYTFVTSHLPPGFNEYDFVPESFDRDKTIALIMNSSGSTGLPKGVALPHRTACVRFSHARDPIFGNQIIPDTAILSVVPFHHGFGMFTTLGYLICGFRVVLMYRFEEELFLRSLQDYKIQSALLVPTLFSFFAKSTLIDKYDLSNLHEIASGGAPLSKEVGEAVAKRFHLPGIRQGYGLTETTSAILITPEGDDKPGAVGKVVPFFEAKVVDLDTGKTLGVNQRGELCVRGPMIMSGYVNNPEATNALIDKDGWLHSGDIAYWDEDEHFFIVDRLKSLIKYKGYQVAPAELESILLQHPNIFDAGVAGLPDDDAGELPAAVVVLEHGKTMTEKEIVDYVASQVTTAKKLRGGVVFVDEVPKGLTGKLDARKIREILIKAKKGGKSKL
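FLuc 10nM, D-luciferin 10uM, ATP 10uM, Mg acetate 10mM, Tris acetate pH 7.5, Tween/BSA; cpd qHTS; enzyme added last; CCD luminescence.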
HEK cytotox: kills HEK 293 cells | HEK 293 viability, ATP luminescence (CellTiter-Glo), 48-72 h | Potency, µM (highest dose often 115 µM), without a hit: at the highest dose activity change, negative = cytotoxicity, usual class: inhibitors | actives 6.6% (n = 94,000) | AID 1345083; further: nearly all actives have a fitted effect of over 60% in size
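Viability of HEK 293 cells, plated at 250 cells/well, was judged by cellular ATP after compound treatment for 48 or 72 hr. Luminescence was imaged 10 min after CellTiter-Glo addition at room temperature.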
SNCA expr inhib: reduces expression of the alpha-synuclein gene | HEK-293 SNCA-luciferase knock-in, luminescence, 24 h | Potency, µM (series often up to 57.2 µM), for the others: at the highest dose activity change, negative = inhibition, hits mostly inhibitors | actives 0.17% (n = 140,000) | AID 1671194;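 further: plate controls were DMSO cells for no effect and cell-free wells for full effect; nearly all actives have a fitted effect of over 45% in size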
3T3 cytotox: NIH 3T3 cell cytotoxicity | Potency, µM (top dose mostly 96.7 µM), without a hit: at the top dose activity change, negative = cytotoxicity, usual class: inhibitors | NIH 3T3 viability, CellTiter-Glo ATP luminescence, 48-72 h | actives 4.3% (n = 94,000); further: nearly all actives have a fitted effect of over 55% in size
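ATP-dependent luminescence (CellTiter-Glo) served as the viability signal for NIH 3T3 cells treated with compound for 48 or 72 hr at 37 °C.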
SNCA viab count: cell viability loss counter-screen | HEK-293-SNCA-luc viability, GF-AFC fluorescence, 24 h | Potency, µM (highest dose often 57.1 µM), for the others: top-dose activity change, negative = cytotoxicity, usual class: cytotoxic | actives 0.12% (n = 150,000) | AID 1671193;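 further: 0% = DMSO-treated cells and -100% = medium-only wells without cells; nearly all actives have a fitted effect of over 30% in size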
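HEK-293-SNCA-luc cells (1500/well) plated 24 h, then exposed 24 h to a dilution series; GF-AFC added 30 min at 37C, fluorescence 405/540 nm; normalised to medium-only and DMSO wells, Hill fit.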
NPR1 antag: human Npr1 receptor antagonism; P16066; HEK293 hNpr1 GloSensor cGMP, ANP-stimulated luminescence; Potency, µM (top dose mostly 46.3 µM), for the others: at the highest dose activity change, negative = inhibition, usual class: inhibitors; actives 1.6% (n = 76,000); calls by dose curve; further: nearly all actives have a fitted effect of over 60% in size
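HEK293 cells stably expressing human Npr1 and cGMP GloSensor pGS-40F, loaded 2 h with 2% GloSensor reagent, given compound 30 min at room temperature. Luminescence read before and 20 min after 0.1 nM hNppA.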
Active calls of the source: *; i = inactive; u = inconclusive; x = no result given; [ ] = another dose, or the depositor's remark. Unless noted, the call rests on the fitted dose curve; in most records, active means well fitted curve in the direction sought with a large enough effect; inconclusive means small, poorly fitted or top-dose-only effect, or another doubt; inactive means no such curve, though single readings can be large; an effect the other way counts as inactive or inconclusive. Unless noted, on the % scale 0 is the no-effect control and ±100 the full control effect; potency means the concentration at half of the fitted maximal effect.

SMILES	Luciferase inh	HEK cytotox	SNCA expr inhib	3T3 cytotox	SNCA viab count	NPR1 antag
O=C(C1CC1)N1CC(Oc2ccccc2-c2nc(-c3cnccn3)no2)C1	i	6.0%	-25.6%	i	-22.6%	5.8%
COc1cccc(NC(=O)c2ccc3c(c2)NC(C)(CCCCN2CCOCC2)CO3)c1 (stereo not given)	u	u	25.6%[87.6 µM]	-29.6%[138 µM]	10.2%[87.6 µM]	-4.6%[70.6 µM]
COc1cc(CNc2nccc3c(=O)cc(N4CCOCC4)oc23)cc(OC)c1	i	-13.5%[172 µM]	-20.5%[87.6 µM]	89.1µM*	u	-1.7%[70.6 µM]
Cc1cc(C)cc(-c2ccc(CN3CCCC3C(=O)NCC(F)F)cc2)c1 (stereo not given)	x	u	u	u	4.9%	x
CCn1ncc(N2CCCC(CC(=O)NCc3ccccc3)C2)cc1=O (stereo not given)	i	u	16.2%	-15.3%	-8.3%	-1.5%
CCCNC(=O)NC[C@@H]1C=C(C)[C@H](Cc2nc3ccc(C(=O)OC)cc3[nH]2)C[C@H]1C(C)C	i	u	-0.5%	u	-15.1%	-25.6%
O=C(CC1CCCCN(Cc2ccccc2)C1=O)N1CCc2ccccc2C1 (stereo not given)	i	44.7µM*	3.7%	u	-10.5%	-15.2%
COc1cccc(-c2ncc3c(n2)OCCN(c2ccccc2)C3=O)c1OC	u	u	59.4%[87.6 µM]	79.4µM*	2.6%[87.6 µM]	-9.1%[70.6 µM]
Cc1cc(F)ccc1OC1CN([S+](=O)([O-])CCC(F)(F)F)C1	i	u	-17.2%	u	-11.6%	14.3%
Cc1ccsc1CN1CC(Oc2ccccc2C(=O)NCc2ccccc2)C1	x	39.8µM*	u	39.8µM*	u	x
CCn1nccc1C(=O)N1CCC2(CC1)CC(N(Cc1ccccc1)C1CC1)CCO2 (stereo not given)	i	44.7µM*	-6.9%	-21.2%	4.9%	-29.2%
CCOCC1(C)COc2ccc(C(=O)Nc3cccc(N(C)C)c3)cc2N1 (stereo not given)	63.1µM*	u	-3.1%[87.6 µM]	u	-4.8%[87.6 µM]	0.2%[70.6 µM]
Cn1nc(C(=O)N2CCC3(CC2)N=C(c2ccccc2)NO3)c2ccccc21	35.5µM*	u	73.8%	-3.4%	-3.0%	-3.6%
COc1ccc(C(=O)Nc2ncc(-c3ccc(C(=O)O)cc3)s2)cc1	x	x	x	x	-36.1%	x
CN(C)CCNC(=O)C1CCc2sc(C(=O)N3CCOCC3)cc2C1 (stereo not given)	i	0.3%	-15.9%	3.6%	15.9%	-2.5%
C/C=C/CN1C[C@@H](NC(=O)c2cccc(N(C)C)c2)C[C@H]1C(=O)NCC	i	-15.0%	27.8%	-10.4%	u	6.9%
CS(=O)(=O)Nc1ccc(C2(C(=O)N3CCN(c4ccccc4)CC3)CCCCC2)cc1	i	u	-11.2%	u	-7.2%	-1.6%
Cc1ccc(-c2nc(C(=O)N3CCN(c4ccc(C)cc4)CC3)no2)cc1	14.1µM*	1.6%	9.2%	1.4%	12.9%	-1.3%
CCOc1ccccc1C1NC(=O)N(CC(=O)N2CCN(c3ccccc3)CC2)C2=C1C(=O)OC2 (stereo not given)	i	-26.3%	-4.1%	-22.8%	5.0%	-1.1%
COCCN1CCCCCC(O)c2cc(C(=O)NCc3ccc(C)o3)ccc21 (stereo not given)	i	u	-9.6%	u	-3.0%	-7.4%
CC(C)C[C@@H]1N[C@H](C(=O)NC(C)C)Cc2cn(Cc3nccn3C)c3cccc1c23	i	u	-24.5%[87.6 µM]	79.4µM*	-5.1%[87.6 µM]	-12.7%[70.6 µM]
Cc1ccccc1CN1Cc2nc(-c3cnn(Cc4ccccc4)c3)ccc2OCC1=O	i	35.5µM*	u	22.4µM*	u	u
CC1(C(=O)NCC2CC2)CCc2cnc(Nc3ccccc3)nc21 (stereo not given)	i	100µM*	u	u	-24.4%[87.6 µM]	-1.8%[70.6 µM]
Fc1ccccc1CN1CCNc2cc(Nc3ccccc3)ncc2C1	20µM*	112µM*	-14.7%[87.6 µM]	50.1µM*	-29.7%[87.6 µM]	-3.4%[70.6 µM]
C[C@@H](NC(=O)C[C@@H]1c2nc(NC(=O)CC(C)(C)C)sc2C[C@@H]2[C@](C)(CO)[C@H](O)CC[C@]21C)c1ccccc1	i	39.8µM*	u	u	-22.0%	1.1%
SMILES	Luciferase inh	HEK cytotox	SNCA expr inhib	3T3 cytotox	SNCA viab count	NPR1 antag
COc1ccc(-c2cc(N3CCCN(C(=O)C(C)c4ccccc4)CC3)n[nH]2)cc1 (stereo not given)	i	79.4µM*	-8.9%	u	-22.2%	-2.1%
O=C(Nc1ccc(Cl)cc1)NC1CCN(Cc2cccc(-c3cccs3)c2)CC1	x	20µM*	u	12.6µM*	-4.4%[12.5 µM]	x
COc1cc(-n2cnc3cc(-c4ccc(Cl)cc4)sc3c2=O)ccc1OCCN1CCCC1	x	x	x	x	11.9µM*	x
c1ccc2c(CN3CCC[C@H]3c3nc(-c4ccc(OC5CCCCC5)nc4)no3)c[nH]c2c1	i	35.5µM*	45.5%	31.6µM*	6.9%	-29.2%
COc1ccc(CN2Cc3[nH]nc(-c4cccc(O)c4)c3CC2=O)cc1	i	u	3.8%[87.6 µM]	10µM*	0.6%[87.6 µM]	-12.2%[70.6 µM]
COC(=O)C1=CN(CC(=O)N(C)c2cccc(C)c2)S(=O)(=O)N=C1C	i	-20.4%	4.8%	-11.0%	-2.6%	2.5%
O=C(CN1C(=O)NC(c2ccc(Cl)cc2)C2=C1COC2=O)Nc1ccc(Cl)cc1F (stereo not given)	i	u	-9.9%	35.5µM*	-13.1%	-25.9%
CCc1nc2cc(N3CCC(C(=O)NCc4ccccc4F)CC3)cnc2nc1CC	i	u	45.7%	u	u	-9.4%
O=C1CC2(CCN(C(=O)C3CCCN(C(=O)Nc4ccc(Cl)cc4)C3)CC2)Oc2ccccc2N1 (stereo not given)	x	22.4µM*	-18.1%	u	u	x
O=[S+]([O-])(NCC1CN(Cc2ccc(O)cc2)CC12CN(c1ccccc1)C2)c1ccccc1 (stereo not given)	i	u	-14.9%	17.8µM*	-4.3%	-21.8%
COc1ccc(-c2cn3c(n2)N(C(=O)Cc2cccs2)CCC3)cc1	i	u	46.1%	u	0.4%	-1.9%
Cc1cc(C)cc(C(=O)N2[C@@H]3CC[C@H]2CC(NC(=O)c2ccc(F)cc2)C3)c1 (stereo not given in full)	x	u	19.1%	-17.2%	-7.2%	x
O=C(NCCc1ccccc1)C1CCCN(Cc2cccc(-c3ccc(F)cc3F)c2)C1 (stereo not given)	x	39.8µM*	-19.5%	u	-5.3%	x
COCc1ccc(CN2CCC(Oc3ccc(C(=O)NC4CCCC4)cc3Cl)CC2)o1	i	35.5µM*	-11.3%	u	-17.0%	-17.1%
COc1ccccc1Nc1ccnc(N2CCC[C@H]2C(=O)NCc2cccc(Cl)c2)n1	x	u	-26.1%	u	-19.0%	x
COc1ccc(-c2cc(N3CCCN(C(=O)C4(c5ccc(OC)cc5)CC4)CC3)n[nH]2)cc1	i	44.7µM*	-37.2%	u	-19.5%	u
COc1ccc(C(=O)NC[C@H]2O[C@@H](CC(=O)N3CCN(c4ccccc4OC)CC3)[C@H](O)[C@@H]2O)cc1	i	-11.3%	8.2%	-25.8%	-3.7%	0.2%
CCOc1ccc(C(=O)NC2CCCN(c3cc(-c4ccccc4)[nH]n3)C2)cc1 (stereo not given)	u	u	28.3%	u	-17.9%	-17.0%
